The molecules below were run on DDR1.
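Also: kd values determined as follow-up on hits from a single-replicate KINOMEscan panel screen.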

| Compound | Kd [nM] |
| --- | --- |
| CS(=O)(=O)Cc1ccc(Nc2nccc(-c3c(-c4cccc(NC(=O)C5CCCCC5)c4)nn4ncccc34)n2)cc1 [GSK350559] | 23 |
| Nc1nccc(-c2c(-c3ccc(F)cc3)ncn2C2CCN(Cc3ccccc3)CC2)n1 [SB-219980] | 140 |
| Cc1ccc(NC(=O)c2ccc(Cl)cc2)cc1-c1ccc(C(=O)Nc2ccncc2)cc1 [GSK1398467] | 710 |
| COc1cccc(C2=C(Nc3cc(Cl)c(O)c(Cl)c3)C(=O)NC2=O)c1 [SB-390767] | > 10000 |
| COc1ccc2cc(-c3nc(-c4ccccc4C(C)C)[nH]c3-c3ccncc3)ccc2c1 [SB-660566] | 330 |
| COc1ccc(Nc2nccc(N3CCC(NC(=O)c4cc5ccccc5s4)C3)n2)cc1 (stereo not drawn) [GSK1379738] | > 10000 |
| CS(=O)(=O)CCNCc1nc(-c2ccc3ncnc(Nc4ccc(OCc5ccccc5)c(Cl)c4)c3c2)cs1.Cl [GW582764] | > 10000 |
| Cc1ccc(NC(=O)Nc2ccc(Cl)c(C(F)(F)F)c2)cc1-c1ccc(C(=O)Nc2ccncc2)cc1 [GSK1398470] | 120 |
| COc1cccc(NC(=O)Nc2ccc(C)c(-c3ccc(C(=O)Nc4ccncc4)cc3)c2)c1 [GSK1398474] | 270 |
| Cc1ccc(NC(=O)Nc2ccccc2)cc1-c1ccc(C(=O)Nc2ccncc2)cc1 [GSK1398471] | 180 |
| Cc1ccc(NC(=O)Nc2ccc(Cl)cc2)cc1-c1ccc(C(=O)Nc2ccncc2)cc1 [GSK1398472] | 73 |
| Cc1ccc(NC(=O)Nc2ccccc2F)cc1-c1ccc(C(=O)Nc2ccncc2)cc1 [GSK1398477] | 180 |

These molecules were tested on T1, DMPK2.
T1 construct: gene CDC42BPG

| Compound | Kd [nM] |
| --- | --- |
| CC(=O)c1c(C)c2cnc(Nc3ccc(N4CCNCC4)cn3)nc2n(C2CCCC2)c1=O | > 10000 |
| Fc1ccc(-c2nn3cccc(F)c3c2-c2ccncc2)cc1 [GW475620] | 1000 |
| CCn1c(-c2c(N)noc2C)nc2cnccc21 [SB-737856] | > 10000 |
| Fc1ccc(-c2nc3n(c2-c2ccncc2)CCS3)cc1 [GI98581] | 1200 |

These molecules were tested on T2, DRAK1.
T2 construct: gene STK17A

| Compound | Kd [nM] |
| --- | --- |
| CNc1cc(-c2ccc3c(N)n[nH]c3c2)nc(N)n1 [GSK2224810] | 89 |
| CC[C@@H]1CO[C@H](C(=O)Nc2ccccc2)CN1c1cc(-c2ccc3c(N)n[nH]c3c2)nc(NC)n1 [GSK2376236] | 220 |
| CNc1nc(-c2ccc3c(N)n[nH]c3c2)cc(N2C[C@@H](C(=O)Nc3ccccc3)CC[C@H]2C)n1 [GSK2298859] | 89 |
| CC(C)c1cc(-c2ccc3c(N)n[nH]c3c2)nc(N)n1 [GSK2250882] | 29 |
| Cn1cncc1-c1cc2c(Nc3ccc(OCc4ccccc4)cc3)ncnc2cn1 [GW281179] | > 10000 |
